Measurements as given in PubChem BioAssay AID1159580 (chemical genetic matrix, 2015).
Values joined by “and” are separate entries in the source; they are usually repeats but may differ in a detail not shown here. Identical values can stand only once. In all, about 5,500 compounds went through this assay and about 2,000 (36%) were called active. Roughly 18% stayed inconclusive and do not appear here. Rule as the data show it: active = normalized growth mostly below about 0.91 (no sharp cut-off); inconclusive = no clear call, values can overlap the other calls; inactive = mostly above about 0.92. The list shows a part of the results.

Assay: chemical genetic growth profiling, strain panel (AID 1159580);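 also: tested at 20 µM; growth read once vehicle control cultures reached saturation at 30 °C; 1 = growth at the plate median or of vehicle wells; lower values mean less growth of the strain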
Conditions: growth OD

Measured: normalized growth

CC(N)C(=O)OC(C)(C)Cc1ccc(Cl)cc1 (stereo unspecified)
inactive: S. cerevisiae deletion strains, locus YJR075W, strain HOC1, hits give low values 0.986 and 1 | S. cerevisiae deletion strains, locus YKL009W, strain mrt4, hits give low values 0.922 | S. cerevisiae deletion strains, locus YKL068W, hits give low values 0.992 | S. cerevisiae deletion strains, locus YKL085W, strain MDH1 (second series), hits give low values 0.98 | S. cerevisiae deletion strains, locus YKL085W, strain MDH1, hits give low values 0.98 | S. cerevisiae deletion strains, locus YKL160W, strain elf1, hits give low values 1.02 | S. cerevisiae deletion strains, locus YKL190W, strain CNB1, hits give low values 0.989 | S. cerevisiae deletion strains, locus YKR001C, strain vps1, hits give low values 1.03 | S. cerevisiae deletion strains, locus YKR026C, strain gcn3, hits give low values 0.998 | S. cerevisiae deletion strains, locus YKR091W, strain srl3, hits give low values 1.01 | S. cerevisiae deletion strains, locus YLL001W, strain dnm1, hits give low values 0.977 | S. cerevisiae deletion strains, locus YLL026W, hits give low values 1.01 | S. cerevisiae deletion strains, locus YLL041C, strain sdh2, hits give low values 1.02 | S. cerevisiae deletion strains, locus YLR027C, strain aat2, hits give low values 1.01 | S. cerevisiae deletion strains, locus YLR039C, strain RIC1, hits give low values 1.03 | S. cerevisiae deletion strains, locus YLR058C, strain SHM2, hits give low values 0.97 | S. cerevisiae deletion strains, locus YLR102C, strain apc9, hits give low values 0.995 | S. cerevisiae deletion strains, locus YLR113W, strain HOG1, hits give low values 1.01 | S. cerevisiae deletion strains, locus YLR221C, strain rsa3, hits give low values 1.02 | S. cerevisiae deletion strains, locus YLR258W, strain gsy2, hits give low values 1.02 | S. cerevisiae deletion strains, locus YLR262C, strain YPT6 (second series), hits give low values 1.06 | S. cerevisiae deletion strains, locus YLR262C, strain YPT6, hits give low values 0.986 | S. cerevisiae deletion strains, locus YLR268W, strain sec22, hits give low values 1.07 | S. cerevisiae deletion strains, locus YLR320W, strain mms22, hits give low values 1.04 | S. cerevisiae deletion strains, locus YLR330W, strain CHS5, hits give low values 0.988 | S. cerevisiae deletion strains, locus YLR342W, strain FKS1 (second series), hits give low values 0.928 | S. cerevisiae deletion strains, locus YLR342W, strain FKS1, hits give low values 1.02 | S. cerevisiae deletion strains, locus YLR357W, strain rsc2, hits give low values 1.03 | S. cerevisiae deletion strains, locus YLR370C, strain arc18, hits give low values 1.01 | S. cerevisiae deletion strains, locus YLR371W, strain rom2, hits give low values 0.986 | S. cerevisiae deletion strains, locus YLR384C, strain iki3, hits give low values 1.01 | S. cerevisiae deletion strains, locus YLR418C, strain cdc73, hits give low values 0.983 | S. cerevisiae deletion strains, locus YML016C, strain PPZ1, hits give low values 0.984 | S. cerevisiae deletion strains, locus YML032C, strain rad52, hits give low values 0.982 | S. cerevisiae deletion strains, locus YML120C, strain ndi1, hits give low values 1.02 | S. cerevisiae deletion strains, locus YML124C, strain tub3, hits give low values 0.985 | S. cerevisiae deletion strains, locus YMR058W, strain fet3, hits give low values 1.03 | S. cerevisiae deletion strains, locus YMR078C, strain ctf18, hits give low values 0.98 | S. cerevisiae deletion strains, locus YMR125W, strain sto1, hits give low values 1.01 | S. cerevisiae deletion strains, locus YMR129W, hits give low values 1.02 | S. cerevisiae deletion strains, locus YMR205C, strain PFK2, hits give low values 1.02 | S. cerevisiae deletion strains, locus YMR223W, strain ubp8, hits give low values 0.94 | S. cerevisiae deletion strains, locus YMR231W, strain pep5, hits give low values 1.02 | S. cerevisiae deletion strains, locus YMR263W, strain SAP30, hits give low values 0.984 and 1.02 | S. cerevisiae deletion strains, locus YMR307W, strain GAS1, hits give low values 1.04 | S. cerevisiae deletion strains, locus YNL067W, strain RPL9B, hits give low values 0.996 | S. cerevisiae deletion strains, locus YNL071W, strain lat1, hits give low values 1.02 | S. cerevisiae deletion strains, locus YNL128W, strain TEP1, hits give low values 0.975 and 1.02 | S. cerevisiae deletion strains, locus YNL153C, strain GIM3, hits give low values 0.992 | S. cerevisiae deletion strains, locus YNL175C, strain NOP13, hits give low values 1.04 | S. cerevisiae deletion strains, locus YNL183C, strain NPR1, hits give low values 0.982 | S. cerevisiae deletion strains, locus YNL197C, strain WHI3, hits give low values 1.09 | S. cerevisiae deletion strains, locus YNL209W, strain ssb2, hits give low values 1.02 | S. cerevisiae deletion strains, locus YNL224C, strain SQS1, hits give low values 1.05 | S. cerevisiae deletion strains, locus YNL233W, strain BNI4, hits give low values 0.983 | S. cerevisiae deletion strains, locus YNL248C, strain rpa49, hits give low values 1.02 | S. cerevisiae deletion strains, locus YNL250W, strain rad50, hits give low values 0.975 | S. cerevisiae deletion strains, locus YNL271C, strain bni1, hits give low values 1 | S. cerevisiae deletion strains, locus YNL298W, strain CLA4, hits give low values 0.981 | S. cerevisiae deletion strains, locus YNL307C, strain MCK1, hits give low values 0.972 | S. cerevisiae deletion strains, locus YNL322C, strain KRE1 (second series), hits give low values 1.01 | S. cerevisiae deletion strains, locus YNL322C, strain KRE1, hits give low values 0.986 | S. cerevisiae deletion strains, locus YNR049C, strain mso1, hits give low values 1.01 | S. cerevisiae deletion strains, locus YNR052C, strain pop2, hits give low values 0.986 | S. cerevisiae deletion strains, locus YOL006C, strain TOP1, hits give low values 1.05 | S. cerevisiae deletion strains, locus YOL012C, strain htz1 1 | S. cerevisiae deletion strains, locus YOL147C, strain pex11, hits give low values 0.988 | S. cerevisiae deletion strains, locus YOR001W, strain rrp6, hits give low values 1.06 | S. cerevisiae deletion strains, locus YOR061W, strain CKA2, hits give low values 0.975 | S. cerevisiae deletion strains, locus YOR069W, strain VPS5, hits give low values 0.981 | S. cerevisiae deletion strains, locus YOR070C, strain gyp1, hits give low values 1.02 | S. cerevisiae deletion strains, locus YOR080W, strain dia2, hits give low values 1.03 | S. cerevisiae deletion strains, locus YOR083W, strain WHI5 (second series), hits give low values 1.04 | S. cerevisiae deletion strains, locus YOR083W, strain WHI5, hits give low values 1.01 | S. cerevisiae deletion strains, locus YOR106W, strain vam3, hits give low values 1.07 | S. cerevisiae deletion strains, locus YOR136W, strain idh2, hits give low values 0.977 | S. cerevisiae deletion strains, locus YOR144C, strain elg1, hits give low values 0.988 | S. cerevisiae deletion strains, locus YOR184W, strain ser1, hits give low values 0.993 | S. cerevisiae deletion strains, locus YOR231W, strain MKK1, hits give low values 1.02 | S. cerevisiae deletion strains, locus YOR265W, strain rbl2, hits give low values 1.01 | S. cerevisiae deletion strains, locus YOR270C, strain vph1, hits give low values 1.09 | S. cerevisiae deletion strains, locus YOR290C, strain snf2, hits give low values 1.02 | S. cerevisiae deletion strains, locus YOR316C, strain cot1, hits give low values 0.99 | S. cerevisiae deletion strains, locus YPL051W, strain arl3, hits give low values 1.02 | S. cerevisiae deletion strains, locus YPL055C, strain LGE1, hits give low values 0.937 and 1.01 | S. cerevisiae deletion strains, locus YPL078C, strain atp4, hits give low values 1.01 | S. cerevisiae deletion strains, locus YPL106C, strain sse1, hits give low values 1.07 | S. cerevisiae deletion strains, locus YPL240C, strain hsp82, hits give low values 0.977 | S. cerevisiae deletion strains, locus YPL241C, strain CIN2, hits give low values 0.994 and 1.01 | S. cerevisiae deletion strains, locus YPL256C, strain CLN2, hits give low values 1.03 | S. cerevisiae deletion strains, locus YPR119W, strain clb2, hits give low values 0.989 | S. cerevisiae deletion strains, locus YPR141C, strain kar3, hits give low values 0.974 | S. cerevisiae deletion strains, locus YPR163C, strain tif3, hits give low values 0.993 | S. cerevisiae deletion strains, locus YPR167C, strain met16, hits give low values 0.993 | S. cerevisiae deletion strains, strain wtn01, hits give low values 0.995 | S. cerevisiae strains, strain wild type, hits give low values 0.982
